# Compounds with a hit are over-represented: about 12% of the library has one in this group of screens.
# TDP1 block: inhibitors of human tyrosyl-DNA phosphodiesterase TDP1; recombinant TDP1, AlphaScreen DNA substrate cleavage; AID 485290; Potency, µM (top dose mostly 130 µM), without a hit: at the highest dose activity change, negative = inhibition, most hits filed as inhibitors; actives 0.28% (n = 350,000); Q9NUW8; note: % is set by controls: 0 for no effect and ±100 for the full control effect; nearly all actives have a fitted effect of over 40% in size
#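 Enzyme-compound mixtures sat 15 min at room temperature, followed by a 5 min reaction with 15 nM final substrate and 10 min with AlphaScreen beads. Recombinant human Tdp1 was used at 1 nM final.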
# Sfp PPTase inh: inhibitors of Bacillus subtilis Sfp phosphopantetheinyl transferase; AID 1490; Biochemical Sfp PPTase activity, qHTS; Q9F4F7; Potency, µM, inactives show largest response in the series, negative = inhibition, usual class: inhibitors; actives 3.5% (n = 310,000);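 note: the enzyme is Sfp with the accession as filed and its product quenches rhodamine fluorescence; 0% = enzyme reaction without inhibitor and -100% = no enzyme wells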
#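 After 15 min at room temperature with compound, 15 nM Sfp received 5 uM rhodamine-CoA plus 12.5 uM BHQ-2-ybbR (50 mM Hepes pH 7.6, 10 mM MgCl2). Rate came from the fluorescence difference over 30 min, ex 525/em 598 nm.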
# HP1b binding inh: inhibitors of HP1-beta chromodomain binding to methylated histone tails; P83916; AlphaScreen HP1-beta / biotin-H3K9me3 peptide binding; actives 0.56% (n = 390,000); AID 540317; Potency, µM (highest dose often 114 µM), without a hit: at the top dose activity change, negative = inhibition, usual class: inhibitors; note: nearly all actives have a fitted effect of over 70% in size
# Target sequence (P83916 whole entry, looked up): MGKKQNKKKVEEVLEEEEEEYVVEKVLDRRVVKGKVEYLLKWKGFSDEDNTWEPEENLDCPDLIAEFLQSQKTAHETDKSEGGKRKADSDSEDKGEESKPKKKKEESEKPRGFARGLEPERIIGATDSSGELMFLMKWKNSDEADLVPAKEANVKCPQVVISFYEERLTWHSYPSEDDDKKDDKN
#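 AlphaScreen: HP1-beta (50 nM) preformed 30 min with biotin-H3(1-18)K9me3 peptide (50 nM) in PBS pH 7.4, 0.01% Tween-20. Compound added for 30 min at RT, then streptavidin donor/nickel chelate acceptor beads (10 ug/mL) for 30 min.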
# JMJD2A Tudor: JMJD2A Tudor domain (human) inhibition; O75164; AlphaScreen JMJD2A-Tudor / H3K4me3 peptide binding; Potency, µM (series often up to 114 µM), inactives show at the top dose activity change, negative = inhibition, most hits filed as inhibitors; actives 4.4% (n = 390,000); AID 504339; note: % is set by controls: 0 for no effect and ±100 for the full control effect; nearly all actives have a fitted effect of over 50% in size
# BAZ2B block: BAZ2B (human) inhibition; AlphaScreen BAZ2B-H3K14Ac peptide displacement; Potency, µM (series often up to 114 µM), without a hit: top-dose activity change, negative = inhibition, hits mostly inhibitors; actives 4.4% (n = 360,000); AID 504333; note: % is set by controls: 0 for no effect and ±100 for the full control effect; nearly all actives have a fitted effect of over 60% in size
#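 BAZ2B (50 nM) with biotin-H3(5-23)K14Ac peptide (50 nM) in PBS pH 7.4, 0.01% Tween-20, preformed 30 min, then compound 30 min at room temperature; top concentration 110uM. AlphaScreen streptavidin donor/nickel chelate acceptor beads (10 ug/mL final), 20 min dark, signal read.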
# G9a block: G9a (human) methyltransferase inhibition; Q96KQ7; G9a H3K9 monomethylation, AlphaScreen, 2 h; Potency, µM (doses to about 102 µM), without a hit: at the highest dose activity, negative = inhibition, most hits filed as inhibitors; actives 8.8% (n = 350,000); AID 504332; note: % is set by controls: 0 for no effect and ±100 for the full control effect; nearly all actives have a fitted effect of over 75% in size
# Target sequence (Q96KQ7 913-1193 limits assumed): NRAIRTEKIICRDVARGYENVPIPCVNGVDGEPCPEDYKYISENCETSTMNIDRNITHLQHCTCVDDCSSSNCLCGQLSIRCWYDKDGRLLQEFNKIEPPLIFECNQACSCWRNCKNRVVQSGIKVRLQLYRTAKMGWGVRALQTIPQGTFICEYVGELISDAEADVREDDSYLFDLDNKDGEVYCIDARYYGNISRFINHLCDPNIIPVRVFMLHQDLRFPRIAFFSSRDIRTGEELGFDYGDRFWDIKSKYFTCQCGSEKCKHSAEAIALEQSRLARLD
#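 AlphaScreen read-out: biotin-H3K9 peptide (500 nM) methylation by 20 nM enzyme with 20 uM SAM, 2 h at room temperature after 15 min compound preincubation; anti-monomethyl H3K9 antibody plus donor/acceptor beads, 10 min dark.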
# Active calls of the source: *; ? = inconclusive; nt = no result given; [ ] = dose if it differs, or a comment. Calls come from the whole dose curve; as a rule, active = well fitted curve in the direction sought with a large enough effect; inconclusive = small, poorly fitted or top-dose-only effect, or another doubt; inactive = no such curve, though single readings can be large; an effect the other way counts as inactive or inconclusive. Potency is the fitted concentration of half-maximal effect.
SMILES,TDP1 block,Sfp PPTase inh,HP1b binding inh,JMJD2A Tudor,BAZ2B block,G9a block
Cc1ccsc1/C=N/n1c(COc2ccccc2)n[nH]c1=S,1%,-10%,-15%,?,10%,0.89µM*
C#CCOCCOCCOCCNc1nc(N2CCN(C(=O)[C@H]([C@@H](C)CC)n3cc([C@@H](N)CO)nn3)CC2)nc(N2CCN(C(=O)[C@H](Cc3cc4ccccc4[nH]3)n3cc([C@@H](N)Cc4ccc(O)cc4)nn3)CC2)n1,7%,?,nt,nt,14µM*,?
Cc1ccc(C(=O)Nc2ccccn2)cc1S(=O)(=O)N1CCOCC1,-1%,nt,32%,-8%,10%,-5%
CC12CCC(C(=O)NNc3ccccc3)(OC1=O)C2(C)C (stereo not drawn),2%,19%,48%,2%,-19%,56µM*
Cc1ccc(/C=C2\C(=O)ON=C2c2ccccc2)o1,0%,15%,?,-34%,-20%,-13%
Cc1cccc(Cl)c1NC(=S)NN,nt,-1%,37%,-18%,-3%,3.5µM*
COC(=O)c1ccccc1NC1=C/C(=N\S(=O)(=O)c2cccs2)c2ccccc2C1=O,12%,18%,7.1µM*,4µM*,1.4µM*,1.8µM*
Nc1cccc2nsnc12,nt,-22%,-7%,-15%,-5%,11µM*
COc1cccc(CNC(=O)C2(c3cccs3)CCOCC2)c1,0%,nt,32%,-2%,0%,1%[59 µM]
COc1ccc(-n2c(Cc3cccn3C)nnc2SCC(=O)Nc2nccs2)cc1,5%,-15%,6%,-35%,?,?
COC(=O)C(c1cc(OC)c(O)c(OC)c1)(N1CCNC(C)C1)C(F)(F)F (stereo not drawn),6%,-14%,37%,28%,-5%,10µM*
O=C(NCc1ccccc1)C(c1ccc(F)cc1)N(C(=O)c1csnn1)c1ccccc1 (stereo not drawn),12%,6%,-9%,?,11%,7%
Cc1c(NC(=S)N/N=C/C=C/c2ccc([N+](=O)[O-])cc2)c(=O)n(-c2ccccc2)n1C,3%,21%,-8%,-17%,-9%,0%[59 µM]
CCC(C)(C)NCC(=O)Nc1ccc(OC(F)(F)F)cc1,6%,-11%,39%,-9%,-3%,-24%[59 µM]
Oc1cccc(C(Nc2ccccn2)c2ccc3cccnc3c2O)c1Cl (stereo not drawn),12%,nt,-9%,22µM*,22µM*,?
CC(C)c1ccc(C(=O)Nc2ccc(N3CCOCC3)cc2)cc1,-3%,12%,23%,-13%,-10%,50µM*
COc1ccc(CNc2ncc(-c3ccc(F)cc3)n2C)c2ccccc12,nt,-22%,?,20µM*,50µM*,10µM*
COc1ccc2sc(N(CCCN(C)C)C(=O)c3ccc(S(=O)(=O)N4CCCc5ccccc54)cc3)nc2c1,8%,nt,?,20µM*,28µM*,40µM*
CC[C@@H]1C=C(C(=O)O)[C@H](c2ccc(OC)c(OC)c2)N1S(=O)(=O)c1ccc(C)cc1,0%,nt,17%,-16%,nt,nt
CCNC(=S)N(Cc1cccs1)Cc1cc2cc(OCC)ccc2[nH]c1=O,0%,-12%,12%,-20%,4%,22%[59 µM]
CCc1cc[n+](C2=C([O-])c3ccccc3C(=O)/C2=N\S(=O)(=O)c2cccs2)cc1,5%,11%,?,79µM*,?,?
CC(C)c1ccc(CNC(=O)C(=O)NCCCn2ccnc2)cc1,-3%,5%,14%,-27%,50µM*,0%[59 µM]
C/C(N)=C(/C#N)C(=O)CSc1nnc(Nc2cccc(C)c2C)s1,-3%,15%,18%,-20%,?,?
COc1ccccc1CNC(=O)C1CCN(Cc2cc3ccccc3n2Cc2cccc(C)c2)CC1,0%,nt,11%,-34%,-17%,-10%[59 µM]
Cc1nc2cnc(Oc3ccccc3)nc2n(CCc2ccccc2)c1=O,nt,18%,nt,nt,nt,12%[12.7 µM]
COc1ccc(C(CNC(=O)Cc2ccc(-c3ccccc3)cc2)N(C)C)cc1 (stereo not drawn),4%,4%,-17%,-30%,-11%,6%
COc1ccc(-c2nnn(CC(=O)N(CC(=O)NC3CCCC3)c3ccccc3)n2)cc1OC,0%,11%,-13%,18µM*,-20%,-2%[59 µM]
